Assay results as given in PubChem BioAssay.
The source made the active and inactive calls. Unless noted, the rule behind the calls is not given here.

How the values were obtained:
[1] = system: XIP peptide (Xip251-270) binding; test: XIP fragment 251-270 binding compounds – biochemical, small-molecule microarray, fluorescence 635/667 nm, 0.1 µg/mL protein, primary screen (AID 1182); conditions: fluorescent protein binding, 635 nm, higher = more signal, called active from +8 up or from −8 down
XIP peptide (Xip251-270) = test: compounds binding XIP fragment 251-270 – biochemical, small-molecule microarray, fluorescence 635/667 nm, 0.5 µg/mL protein, primary screen (AID 1183); conditions: fluorescence 635 nm, higher = more signal
[2] = blood-stage malaria parasite viability loss – strain 3D7, DAPI fluorescence, 100 nL, primary screen (AID 1184);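 note: parasites grown inside human red blood cells in medium with human serum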; conditions: P. falciparum 3D7 growth, 3 d, higher = more signal
[3] = target: Homeobox protein Hox-A13 (Mus musculus) (UniProt Q62424); test: disruptors of Hoxa13 oligonucleotide interaction – biochemical, fluorescence polarization, labeled oligonucleotide, primary screen (AID 1185); conditions: Hoxa13:DNA binding, 15 min, higher = more signal, called active from +8 up or from −8 down
Chain of Homeobox protein Hox-A13 (Mus musculus) (Q62424 whole entry, looked up): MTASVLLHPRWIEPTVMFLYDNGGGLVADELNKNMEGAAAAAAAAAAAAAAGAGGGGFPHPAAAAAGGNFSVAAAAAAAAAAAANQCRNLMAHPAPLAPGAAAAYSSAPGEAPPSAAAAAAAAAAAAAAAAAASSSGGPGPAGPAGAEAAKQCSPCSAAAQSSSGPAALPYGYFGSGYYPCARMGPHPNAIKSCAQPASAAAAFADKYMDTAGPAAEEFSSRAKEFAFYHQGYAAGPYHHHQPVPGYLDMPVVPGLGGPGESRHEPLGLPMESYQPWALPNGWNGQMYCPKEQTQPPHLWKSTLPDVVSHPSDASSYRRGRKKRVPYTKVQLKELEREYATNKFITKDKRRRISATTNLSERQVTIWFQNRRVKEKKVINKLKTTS

[4] = blockers of DNA damage checkpoint Chk1 activation – imaging, HeLa, hydroxyurea, phospho-Chk1 antibody, percent positive cells, primary screen (AID 1186); conditions: hydroxyurea-induced phospho-Chk1 immunofluorescence imaging, higher = more signal
[5] = blockers of DNA damage checkpoint Chk1 activation – imaging, HeLa, hydroxyurea, phospho-Chk1 nuclear intensity, primary screen (AID 1187); conditions: hydroxyurea-induced phospho-Chk1 immunofluorescence imaging, higher = more signal

Q: Which composite z-score [1] does the source give for `[N-]=[N+]=Nc1ccccc1[C@H]1OC(c2ccc(OCCCO)cc2)=N[C@@]1(Cc1ccccc1)C(=O)O` here?
A: 0.387 (inactive)

Q: What about the composite z-score (XIP peptide (Xip251-270)) of the same compound?
A: 0.686

Q: What about the z-score [2] of the same compound?
A: -1.23

Q: What about the z-score [3] of the same compound?
A: -5.18 (inactive)

Q: What about the z-score [4] of the same compound?
A: -0.48 (inactive)

Q: What about the z-score [5] of the same compound?
A: -0.822 (inactive)

Q: With `C#CCN(Cc1ccccc1Br)C(/C=C/c1ccccc1)CO` (stereo unspecified) as the compound, how does the composite z-score [1] read?
A: 1.09 (inactive)

Q: And the composite z-score (XIP peptide (Xip251-270))?
A: -0.318

Q: And the z-score [2]?
A: -1.02

Q: And the z-score [3]?
A: -6.39 (inactive)

Q: What about the z-score [4] of the same compound?
A: -0.348 (inactive)

Q: What about the z-score [5] of the same compound?
A: -0.323 (inactive)

Q: What does the source list for `[N-]=[N+]=NCc1ccccc1C[C@]1(C(=O)N2CCOCC2)N=C(c2ccc(OCCCO)cc2)O[C@H]1c1ccccc1N=[N+]=[N-]`?
A: composite z-score [1]: 0.141 (inactive); composite z-score (XIP peptide (Xip251-270)): 0.229; z-score [2]: -2.6; z-score [3]: -2.96 (inactive); z-score [4]: -0.551 (inactive); z-score [5]: -0.635 (inactive)

Q: With `Cc1ccc(S[C@]2(C(=O)NC(C)C)CC(=O)N(Cc3ccccc3Cl)[C@@H]2c2ccc(CO)cc2I)cc1` as the compound, how does the composite z-score [1] read?
A: 0.226 (inactive)

Q: What about the composite z-score (XIP peptide (Xip251-270)) of the same compound?
A: 0.293

Q: What about the z-score [2] of the same compound?
A: 0.906

Q: What about the z-score [3] of the same compound?
A: -3.31 (inactive)

Q: And the z-score [4]?
A: 0.244 (inactive)

Q: And the z-score [5]?
A: 0.723 (inactive)

Q: Which composite z-score [1] does the source give for `CCOC(=O)C=Cc1cc([N+](=O)[O-])ccc1O` here?
A: -0.0238 (inactive)

Q: And the composite z-score (XIP peptide (Xip251-270))?
A: -0.466

Q: And the z-score [2]?
A: -1.14

Q: What about the z-score [3] of the same compound?
A: 0.98 (inactive)

Q: And the z-score [4]?
A: -0.818 (inactive)

Q: What about the z-score [5] of the same compound?
A: -1.46 (inactive)

Q: Which composite z-score [1] does the source give for `COC(=O)[C@@]1(Cc2ccc(F)cc2)[C@H]2c3cc(C(=O)N(C)C)n(Cc4ccc(S(C)(=O)=O)cc4)c3C[C@H]2CN1C(=O)c1ccccc1` here?
A: 1.46 (inactive)

Q: And the composite z-score (XIP peptide (Xip251-270))?
A: 0.788

Q: What about the z-score [2] of the same compound?
A: -0.589

Q: And the z-score [3]?
A: -4.58 (inactive)

Q: And the z-score [4]?
A: 0.144 (inactive)

Q: What about the z-score [5] of the same compound?
A: 0.0541 (inactive)

Q: With `CCOC(=O)C1=CCC(c2ccccc2)N(S(=O)(=O)CC[Si](C)(C)C)C1` (stereo unspecified) as the compound, how does the composite z-score [1] read?
A: -0.0447 (inactive)

Q: What about the composite z-score (XIP peptide (Xip251-270)) of the same compound?
A: 0.113

Q: What about the z-score [2] of the same compound?
A: -0.391

Q: And the z-score [3]?
A: -2.31 (inactive)

Q: What about the z-score [4] of the same compound?
A: -0.262 (inactive)

Q: What about the z-score [5] of the same compound?
A: 0.0088 (inactive)

Q: For `CN(C)CCCNC(=O)[C@@]1(c2ccc([N+](=O)[O-])cc2)CC(=O)N(C2CCCCC2)[C@@H]1c1ccc(CO)cc1I`, which composite z-score [1] is on record?
A: -0.117 (inactive)

Q: And the composite z-score (XIP peptide (Xip251-270))?
A: 0.248

Q: What about the z-score [2] of the same compound?
A: -2.17

Q: And the z-score [3]?
A: 0.362 (inactive)

Q: What about the z-score [4] of the same compound?
A: -0.227 (inactive)

Q: What about the z-score [5] of the same compound?
A: -0.413 (inactive)

Q: With `C=CCNC(=O)[C@H]1[C@@H]2C(=O)O[C@@H](c3ccccc3)[C@@H](c3ccccc3)N2[C@@H](c2ccc(OCCO)cc2)[C@]12C(=O)N(C(=O)OCCOC)c1ccccc12` as the compound, how does the composite z-score [1] read?
A: 0.95 (inactive)

Q: What about the composite z-score (XIP peptide (Xip251-270)) of the same compound?
A: 0.846

Q: And the z-score [2]?
A: -1.63

Q: And the z-score [3]?
A: -4.21 (inactive)

Q: And the z-score [4]?
A: -0.105 (inactive)

Q: What about the z-score [5] of the same compound?
A: -0.0934 (inactive)

Q: Which composite z-score [1] does the source give for `O=C1OCCC/C=C\[C@H]2OC34C=CCN(Cn5nnc6ccccc65)C(=O)[C@H]3N(CCO)C(=O)[C@@H]4C12` (stereo partly specified) here?
A: -0.0143 (inactive)

Q: What about the composite z-score (XIP peptide (Xip251-270)) of the same compound?
A: 0.96

Q: What about the z-score [2] of the same compound?
A: -1.18

Q: And the z-score [3]?
A: -4.72 (inactive)

Q: What about the z-score [4] of the same compound?
A: 0.0428 (inactive)

Q: What about the z-score [5] of the same compound?
A: 0.371 (inactive)

Q: With `CCC(CC)C(O)C1C=CC2C(=O)N(C)C(=O)C2N1Nc1ccccc1` (stereo unspecified) as the compound, how does the composite z-score [1] read?
A: 0.544 (inactive)

Q: And the composite z-score (XIP peptide (Xip251-270))?
A: 0.758

Q: And the z-score [2]?
A: 0.865

Q: And the z-score [3]?
A: -3.63 (inactive)

Q: What about the z-score [4] of the same compound?
A: -0.0753 (inactive)

Q: And the z-score [5]?
A: 0.0501 (inactive)

Q: Which composite z-score [1] does the source give for `CCN(CC)c1ccc(N2CC=CC34O[C@@H]5/C=C\CCC(C)OC(=O)C5[C@H]3C(=O)N(C(CO)C(C)C)[C@@H]4C2=O)cc1` (stereo partly specified) here?
A: 0.0003 (inactive)

Q: And the composite z-score (XIP peptide (Xip251-270))?
A: -0.431

Q: And the z-score [2]?
A: -0.214

Q: What about the z-score [3] of the same compound?
A: -6.03 (inactive)

Q: What about the z-score [4] of the same compound?
A: 0.0858 (inactive)

Q: What about the z-score [5] of the same compound?
A: 0.0174 (inactive)

Q: What does the source list for `COCCOC(=O)N1C(=O)[C@@]2(c3ccccc31)[C@H](c1ccc(O)cc1)N1[C@H](c3ccccc3)[C@H](c3ccccc3)OC(=O)[C@H]1[C@@H]2C(=O)NC[C@H](O)c1ccccc1`?
A: composite z-score [1]: 2.15 (inactive); composite z-score (XIP peptide (Xip251-270)): 0.837; z-score [2]: -0.682; z-score [3]: -5.58 (inactive); z-score [4]: -0.229 (inactive); z-score [5]: -0.211 (inactive)

Q: For `CC1CC/C=C\[C@H]2OC34C=CCN(C(C)(C)C)C(=O)[C@H]3N(CCCCCCO)C(=O)[C@@H]4C2C(=O)O1` (stereo partly specified), which composite z-score [1] is on record?
A: 1.87 (inactive)

Q: And the composite z-score (XIP peptide (Xip251-270))?
A: -0.512

Q: What about the z-score [2] of the same compound?
A: 0.621

Q: And the z-score [3]?
A: -4.21 (inactive)

Q: And the z-score [4]?
A: -0.82 (inactive)

Q: And the z-score [5]?
A: 0.193 (inactive)

Q: Which composite z-score [1] does the source give for `COCCCN1C(=O)[C@@]2(Cc3ccccc31)c1ccccc1C(=O)N(Cc1ccccc1C(F)(F)F)[C@H]2c1ccc(CO)cc1` here?
A: -0.219 (inactive)

Q: What about the composite z-score (XIP peptide (Xip251-270)) of the same compound?
A: 0.55

Q: What about the z-score [2] of the same compound?
A: -0.698

Q: What about the z-score [3] of the same compound?
A: -0.825 (inactive)

Q: And the z-score [4]?
A: 0.25 (inactive)

Q: What about the z-score [5] of the same compound?
A: 0.49 (inactive)

Q: Which composite z-score [1] does the source give for `CN(C)CCCC[C@@H]1NC(=O)[C@H]2C[C@@H](C(=O)NCCCCCNC(=O)CS)[C@@H](c3cccc(OCCO)c3)N2C1=O` here?
A: 1.2 (inactive)

Q: What about the composite z-score (XIP peptide (Xip251-270)) of the same compound?
A: 0.567

Q: What about the z-score [2] of the same compound?
A: -0.103

Q: What about the z-score [3] of the same compound?
A: -3.25 (inactive)

Q: What about the z-score [4] of the same compound?
A: -0.244 (inactive)

Q: What about the z-score [5] of the same compound?
A: -0.144 (inactive)

Q: With `O=C1[C@H]2C=C(Br)[C@H](C[C@@H]2c2ccccc2)[C@@]12CO2` as the compound, how does the composite z-score [1] read?
A: 0.122 (inactive)

Q: And the composite z-score (XIP peptide (Xip251-270))?
A: 0.31

Q: What about the z-score [2] of the same compound?
A: -0.391

Q: And the z-score [3]?
A: -1.29 (inactive)

Q: What about the z-score [4] of the same compound?
A: -0.155 (inactive)

Q: What about the z-score [5] of the same compound?
A: -0.0519 (inactive)

Q: Which composite z-score [1] does the source give for `CC(=O)n1cc(C(O)C2C=CC3C(=O)N(C)C(=O)C3N2Nc2ccccc2)c2ccccc21` (stereo unspecified) here?
A: 0.144 (inactive)

Q: What about the composite z-score (XIP peptide (Xip251-270)) of the same compound?
A: 0.383

Q: And the z-score [2]?
A: 0.413

Q: What about the z-score [3] of the same compound?
A: -3.76 (inactive)

Q: And the z-score [4]?
A: -0.47 (inactive)

Q: What about the z-score [5] of the same compound?
A: -0.987 (inactive)

Q: For `CC(C)[C@@H](CO)NC(=O)[C@H]1[C@@H](c2ccccc2)N(c2ccccc2)O[C@@H]1C`, which composite z-score [1] is on record?
A: -0.795 (inactive)

Q: What about the composite z-score (XIP peptide (Xip251-270)) of the same compound?
A: -0.248

Q: And the z-score [2]?
A: 0.484

Q: And the z-score [3]?
A: -1.23 (inactive)

Q: And the z-score [4]?
A: -0.0482 (inactive)

Q: What about the z-score [5] of the same compound?
A: 0.564 (inactive)

Q: Which composite z-score [1] does the source give for `COc1ccc(C(O)C2C=CC3C(=O)N(C)C(=O)C3N2N2CCCCC2)c2ccccc12` (stereo unspecified) here?
A: 0.591 (inactive)

Q: What about the composite z-score (XIP peptide (Xip251-270)) of the same compound?
A: 0.637

Q: What about the z-score [2] of the same compound?
A: -0.179

Q: And the z-score [3]?
A: -4.89 (inactive)

Q: What about the z-score [4] of the same compound?
A: 0.294 (inactive)

Q: What about the z-score [5] of the same compound?
A: 0.312 (inactive)

Q: Which results are given for `CC[C@@H]1C=C(C(=O)O)[C@H](c2ccco2)N1S(=O)(=O)c1ccc(C)cc1`?
A: composite z-score [1]: 3.88 (inactive); composite z-score (XIP peptide (Xip251-270)): -0.265; z-score [2]: -0.761; z-score [3]: -4.78 (inactive); z-score [4]: 0.186 (inactive); z-score [5]: 0.162 (inactive)
